Compound activity deposited in PubChem BioAssay by National Center for Advancing Translational Sciences (NCATS).
D2 ag-1 = human D2 receptor agonism in beta-arrestin assay; 360,000 tested, 0.084% active; P14416; activation, % (concentration not given with the values); DiscoveRx PathHunter D2 beta-arrestin, luminescence, 90 min; 100% = 57 uM dopamine signal; in the data active means activation above about 40%; inconclusive means between about 15% and that limit
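DiscoveRx PathHunter D2 beta-arrestin cells (2,100/well) attached overnight, then compound-stimulated 90 min at 37 C in HBSS/10 mM HEPES/0.1% Tween-20 buffer; beta-galactosidase complementation read by luminescence after 1 h at ambient temperature. Dopamine 57 uM final (EC100) as control.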
D2 antag = antagonizes the human D2 dopamine receptor | 340,000 tested, 2% active | inhibition, % at 10 µM | HEK293 TREx D2 cells, calcium flux, dopamine EC80; in the data active means inhibition above about 30%; inactive means below that, where a call was filed; further: 0% is about no effect
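Dopamine at EC80 is the agonist stimulus; test compounds precede it by 180 s. Calcium flux read kinetically in a force-coupled, inducible HEK293 T-REx D2 cell line.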
D2 PAM-1 = human D2 receptor positive allosteric modulation | P14416 | DiscoveRx D2 beta-arrestin cells, luminescence, 90 min; 100% = 57 uM dopamine signal | potentiation, % (test concentration not listed) | 360,000 tested, 0.23% active | AID 624464; in the data active means potentiation above about 50%; inconclusive means mostly about 30% to 49%
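D2 cells co-treated with compound plus 50 nM dopamine (EC20) for 90 min at 37 deg C to detect potentiation. Beta-arrestin recruitment was read as enzyme-fragment luminescence after 1 h at ambient temperature. Full response was set by 57 uM dopamine.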
D2 PAM-2 = positively modulates the human D2 dopamine receptor allosterically | HEK293 T-REx D2, calcium flux, EC20 dopamine potentiation | potentiation, % at 10 µM | 340,000 tested, 0.34% active;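 active means potentiation over 3 SD above the plate norm, cut at about 30% in these data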; further: 0% is about no effect
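Calcium flux readout, no-wash dye, 1 read/s. Inducible HEK293 Trex D2 line, overnight 30 C. Compound alone 180 s (agonist flags), then EC20 dopamine, another 180 s to score potentiation.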
D2 ag-2 = D2 dopamine receptor (human) agonism; P14416; HEK293 T-REx D2 cells, calcium flux agonist mode; activation, % at 2 µM; 340,000 tested, 0.53% active; AID 485358;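 active means activation over 3 SD above normal in the single-dose calcium agonist read, cut at about 30% in these data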; further: 0% is about no effect
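Calcium-flux readout, 1 cycle/sec over 180 s following compound pin transfer, in inducible HEK293 Trex D2 cells (force-coupled); dopamine controls included. Positive calcium responses during this window marked compounds as potential agonists.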
D3 ag = activates human D3 dopamine receptor beta-arrestin recruitment; DiscoveRx D3 beta-arrestin cells, luminescence, 90 min; Potency, µM (doses to about 76.9 µM), for inactives: top-dose activation, usual class: activators; 2,300 tested, 4% active; shares compounds with D2 ag-2;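 further: potency means the concentration at half of the fitted maximal effect; 100% = dopamine control response; nearly all actives have a fitted effect of over 70% in size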
Target sequence (P35462 whole entry, looked up): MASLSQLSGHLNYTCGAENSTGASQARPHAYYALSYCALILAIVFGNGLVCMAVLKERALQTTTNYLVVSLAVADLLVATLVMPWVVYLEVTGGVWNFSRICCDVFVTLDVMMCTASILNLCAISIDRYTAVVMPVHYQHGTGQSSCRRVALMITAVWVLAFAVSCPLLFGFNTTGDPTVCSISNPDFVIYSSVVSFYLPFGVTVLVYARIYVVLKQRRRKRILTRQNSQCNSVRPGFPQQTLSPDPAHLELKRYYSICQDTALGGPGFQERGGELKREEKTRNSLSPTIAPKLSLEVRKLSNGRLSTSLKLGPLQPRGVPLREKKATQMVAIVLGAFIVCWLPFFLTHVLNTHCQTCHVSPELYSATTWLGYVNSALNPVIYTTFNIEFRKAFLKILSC
D2 ag-3 = counter-screen for D3 agonists: human D2 dopamine receptor agonism | shares compounds with D2 ag-2 | DiscoveRx PathHunter D2 beta-arrestin, luminescence, 90 min; response scale: percent relative to full dopamine signal | 2,300 tested, 5.9% active | Potency, µM (titrated, usually from 76.9 µM), without a hit: at the top dose activation, actives largely listed as activators; further: potency means the concentration at half of the fitted maximal effect; % of control where 0% means no effect; nearly all actives have a fitted effect of over 70% in size
* marks the source's active call; other numbers are inactive results; u = inconclusive; x = no result shown. An excerpt weighted towards active compounds, which were near 2.4% of everything screened. Unless noted, the call rests on the fitted dose curve; in most records, active means well fitted activation curve with a large enough effect; inconclusive means small, poorly fitted or top-dose-only effect; inactive means flat fitted curve, though single readings scatter.

SMILES | D2 ag-1 | D2 antag | D2 PAM-1 | D2 PAM-2 | D2 ag-2 | D3 ag | D2 ag-3
O=C(OCc1cn([C@H]2CN(CC3CCCCC3)[C@@H](c3ccccc3)C[C@@H]2O)nn1)c1ccccc1 | -8.1 | x | 4.5 | x | x | x | x
COc1cccc(N2CN(CCc3ccccc3)CNC2=S)c1 | -2.8 | 23.7 | -2.7 | -6.2 | 37.5* | -6.0% | -0.4%
O=C(Cc1ccccc1)Nc1sc2c(c1C(=O)Nc1ccc(Br)cc1)CCCC2 | x | x | x | -9.3 | 0.2 | x | x
COc1ccc(-c2cc(-c3ccc4c(c3)NC(=O)CO4)nc3c2COc2ccc(F)cc2-3)cc1 | x | x | x | 16.6 | -0.2 | x | x
CC(C)/C=C/CN1CCC(Oc2ccc(C(=O)N3CCCC3)cc2)CC1 | x | x | x | x | x | -7.4% | -0.2%
COc1ccccc1N(C)S(=O)(=O)c1ccc(C(=O)Nc2cccc(Br)c2)cc1 | -0.2 | x | -15.9 | x | x | x | x
O=C(Nc1ccccc1)c1ccc2snnc2c1 | -4.7 | -3.5 | -2.1 | -4.0 | -1.2 | x | x
COc1cc(/C=N/NC(=O)CCN2CCN(c3ccccc3)CC2)cc(OC)c1OC | 0.6 | 29.8 | -16.8 | -9.6 | 18.9 | -3.5% | 6.3%
Cc1ccc(C)c(S(=O)(=O)N2CCN(c3ncccn3)CC2)c1 | 3.1 | x | -6.0 | 4.0 | x | x | x
O=C(O)C1C2C=CC(C2)C1C(=O)NCCCc1ccccc1 (stereo not drawn) | 0.9 | -25.6 | -8.6 | 1.0 | 1.4 | x | x
O=C(c1ccc(N2CCCC2=O)cc1)N1CCN(c2ccccc2F)CC1 | 4.7 | 6.2 | -15.2 | -16.9 | 55.1* | u | 11.7%
CC(=O)Nc1ccc(/C=N/NC(=O)CCN2CCN(c3ccccc3)CC2)cc1 | 9.3 | 51.4* | 2.8 | -19.6 | 78.6* | u | 27.4%
O=c1[nH]c(S)nc2sc3c(c12)CCCC3 | -7.4 | -4.4 | 0.6 | 6.3 | -0.5 | x | x
O=C1C=C(c2ccc3ccccc3c2)C[C@@H](c2ccc(Cl)cc2)C1 | -0.1 | -9.2 | -6.1 | -1.5 | 0.6 | -11.4% | -2.2%
Clc1cccc(Cl)c1CN1CCN(c2ncccn2)CC1 | u | 46.3* | 1.5 | -17.3 | 55.0* | 10.8% | u
CCOc1cccc(-c2c(C(=O)N/N=C/c3ccsc3)nnn2-c2nonc2N)c1 | -0.1 | 22.8 | 0.1 | 25.6 | 9.1 | 2.2% | -2.8%
CN(CCNC(=O)c1ccc(CS(=O)(=O)c2c(Cl)cccc2Cl)o1)CCc1ccccc1 | -1.0 | -0.3 | -30.5 | -5.3 | 30.7* | 2.6% | 7.6%
O=c1[nH]c(-c2ccco2)nc2sc3c(c12)CCCC3 | 0.5 | 8.9 | -6.8 | -21.3 | 52.1* | -4.8% | -4.6%
COCCn1c(=S)[nH]c2cc(C(=O)N3CCN(c4cccc(Cl)c4)CC3)ccc2c1=O | 6.7 | x | -28.4 | x | x | x | x
CC(=O)c1ccc(OCC(O)CN2CCN(c3ccc(F)cc3)CC2)cc1 (stereo not drawn) | 8.8 | 16.6 | -16.0 | -48.6 | 83.2* | 19.8% | 23.5%
CC1(C(=O)Nc2cccc3c2CCCC3)CCN1C(=O)c1cccc(F)c1 (stereo not drawn) | -4.8 | x | -3.7 | x | x | x | x
COc1ccc(CCC(C)NCc2ccccc2OC)cc1 (stereo not drawn) | -6.3 | -15.7 | -1.7 | -7.4 | 0.6 | x | x
Cc1cc(N/N=C/c2ccccc2[N+](=O)[O-])nc(-n2nc(C)cc2C)n1 | -6.2 | -10.4 | -0.4 | -14.9 | 34.2* | -6.3% | -3.4%
CCN(CCCC(=O)c1ccc(F)cc1)CCc1ccccc1 | 12.8 | 101.6* | -23.6 | -22.2 | 82.9* | u | 16.6%
COc1ccc(OC)c(CN2CCN(C(=O)c3ccco3)CC2)c1 | u | 83.0* | 1.7 | -18.9 | 83.4* | -1.4% | 19.0%
SMILES | D2 ag-1 | D2 antag | D2 PAM-1 | D2 PAM-2 | D2 ag-2 | D3 ag | D2 ag-3
CCN(CC)C1=CC2=CC(=C(C#N)C#N)CCC2CC1 (stereo not drawn) | 2.7 | 75.6* | -1.6 | -16.5 | 208.7* | -6.9% | 17.3%
COc1ccc(OC)c(S(=O)(=O)Nc2cccc3c(O)cccc23)c1 | 1.9 | x | 1.4 | x | x | x | x
CCOC(=O)Cn1c(=N)n(Cc2ccc(C(C)(C)C)cc2)c2ccccc21 | x | x | x | 0.5 | 4.9 | x | x
COc1cc(NC(=O)c2ccc3oc(=O)c(S(=O)(=O)c4ccccc4)cc3c2)cc(OC)c1 | x | x | x | -0.4 | x | x | x
Fc1cccc(-n2ncc3c2ncn2nc(COc4ccc(Cl)cc4)nc32)c1 | x | x | x | -2.3 | 0.3 | x | x
COc1ccc(C(=N/O)/C(=N/O)c2ccc(OC)cc2)cc1 | 1.9 | 39.6* | 2.3 | 6.5 | 1.1 | -9.0% | -2.0%
CCOC(=O)C1CCCN(C(=O)c2cc(C)n(C(C)(C)C)n2)CC1 (stereo not drawn) | -2.9 | x | -6.9 | x | x | x | x
CCC(C)c1ccc(OCC(=O)Nc2cccc(C(=O)Nc3ccc(C(=O)O)cc3)c2)cc1 (stereo not drawn) | 2.8 | 4.8 | -11.7 | -25.6 | 64.0* | 21.6% | 0.7%
O=C(CN1CCN(c2ccccn2)CC1)Nc1ccc(F)c(F)c1 | u | 17.5 | 3.4 | -18.4 | 52.2* | u | 15.6%
CCc1nn(CC(=O)NCCc2ccc(Cl)cc2)c(=O)c2cc3ccccc3n12 | x | x | x | -5.7 | -0.6 | x | x
CN(C)S(=O)(=O)c1cccc(C(=O)NCc2ccco2)c1 | 0.0 | -15.3 | -14.8 | 2.8 | 0.2 | x | x
O=[N+]([O-])c1nn(-c2ccc3c(c2)OCCO3)n(O)c1=Nc1ccccc1 | u | -4.0 | u | 9.4 | -0.9 | x | x
COc1ccc(/C=N\NC(=O)CCN2CCN(c3ccccc3)CC2)cc1OC | 2.7 | 56.4* | -27.0 | -30.2 | 75.5* | 14.6% | 20.7%
CC(=O)N1CCc2cc(C(=O)CN3CCN(c4ccccn4)CC3)ccc21 | u | 93.4* | 23.6 | -28.7 | 86.8* | 1.58µM* | 1.12µM*
CCOC(=O)c1c(C)c(C(=O)NCCCN2CCCC2=O)c(C)n1CC | 0.6 | -7.4 | -15.1 | -18.9 | 62.0* | -4.6% | -3.8%
